Laboratory results as given in publication PMC12215968.

Molecular target: SERBP1 (UniProt Q8NC51)
Experiment: cross-linking mass spectrometry
Settings: TSTO, in cells

Sequence of YWHAQ, P27348 (P27348 whole entry): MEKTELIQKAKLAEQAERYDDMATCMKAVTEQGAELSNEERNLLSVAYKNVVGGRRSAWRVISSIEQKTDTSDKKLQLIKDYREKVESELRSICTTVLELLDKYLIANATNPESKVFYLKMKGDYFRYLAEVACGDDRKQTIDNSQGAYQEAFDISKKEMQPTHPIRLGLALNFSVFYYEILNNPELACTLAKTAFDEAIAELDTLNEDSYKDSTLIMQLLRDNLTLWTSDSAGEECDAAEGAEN
Sequence of YWHAB, P31946 (P31946 whole entry): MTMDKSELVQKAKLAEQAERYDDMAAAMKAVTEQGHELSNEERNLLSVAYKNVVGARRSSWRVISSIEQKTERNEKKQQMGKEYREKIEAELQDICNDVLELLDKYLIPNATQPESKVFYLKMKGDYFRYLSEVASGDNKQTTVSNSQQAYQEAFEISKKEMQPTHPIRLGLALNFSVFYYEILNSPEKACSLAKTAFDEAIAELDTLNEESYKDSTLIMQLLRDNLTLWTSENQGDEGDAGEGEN
Sequence of YWHAG, P61981 (P61981 whole entry): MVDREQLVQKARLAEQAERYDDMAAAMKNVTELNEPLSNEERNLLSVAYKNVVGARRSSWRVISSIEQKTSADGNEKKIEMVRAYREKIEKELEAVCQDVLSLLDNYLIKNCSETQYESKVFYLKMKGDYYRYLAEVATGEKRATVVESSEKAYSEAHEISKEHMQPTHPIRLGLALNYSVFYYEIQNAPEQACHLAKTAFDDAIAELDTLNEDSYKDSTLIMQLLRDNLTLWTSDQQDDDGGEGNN

Row | Substance | cross-linked residues
1 | RPS10, P46783 | K107 - K299
2 | RPS28, P62857 | K16 - K140
3 | RPS3, P23396 | K108 - K236
4 | RPL34, P49207 | K115 - K37
5 | RPS15, P62841 | K58 - K327
6 | RPL23A, P62750 | K30 - K68

Molecular target: YWHAE (UniProt P62258)
Experiment: cross-linking mass spectrometry
Settings: TSTO, in cells

Sequence of YWHAE (P62258 whole entry): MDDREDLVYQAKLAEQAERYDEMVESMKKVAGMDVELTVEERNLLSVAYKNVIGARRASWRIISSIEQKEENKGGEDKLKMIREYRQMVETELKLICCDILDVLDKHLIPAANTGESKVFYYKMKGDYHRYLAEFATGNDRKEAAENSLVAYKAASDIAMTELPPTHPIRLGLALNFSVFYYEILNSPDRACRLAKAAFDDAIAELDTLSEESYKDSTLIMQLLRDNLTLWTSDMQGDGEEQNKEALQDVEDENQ

Row | Substance | cross-linked residues
7 | YWHAQ, P27348 | K68 - K12
8 | YWHAB, P31946 | K70 - K12
9 | YWHAG, P61981 | K69 - K12
